Experimental data: PubChem BioAssay (NCATS)
Results filed as inconclusive are left out. Activity calls are given as the source filed them. Calls follow the shape of the dose curve; as a rule, active = well fitted cell-killing curve with a large enough effect; inconclusive = small, poorly fitted or top-dose-only effect, or effect the other way; inactive = no such curve, though single readings can be large or run the other way.

Legend:
[1] = Quantitative High-Throughput drug screen in 47 multiple myeloma cell lines against the NCATS MIPE library collection: KMS28PE_JCRB cell viability assay (AID 1918983); also: nearly all actives have a fitted effect of over 35% in size
How it was run: (§1)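 500 cells/well per myeloma line exposed to pinned MIPE 4.0 compounds for 48 h at 37 °C, 5% CO2. Viability read as ATP by CellTiter-Glo luminescence, normalised to DMSO-only (100%) and media-only (0%) wells.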

[2] = Quantitative High-Throughput drug screen in 47 multiple myeloma cell lines against the NCATS MIPE library collection: L363_DSMZ cell viability assay (AID 1918984); also: nearly all actives have a fitted effect of over 40% in size
How it was run: as §1

[3] = Quantitative High-Throughput drug screen in 47 multiple myeloma cell lines against the NCATS MIPE library collection: KMS34_JCRB cell viability assay (AID 1918985); also: nearly all actives have a fitted effect of over 40% in size
How it was run: as §1

[4] = Quantitative High-Throughput drug screen in 47 multiple myeloma cell lines against the NCATS MIPE library collection: OCIMY5_PLB cell viability assay (AID 1918988); also: nearly all actives have a fitted effect of over 65% in size
How it was run: as §1

[5] = Quantitative High-Throughput drug screen in 47 multiple myeloma cell lines against the NCATS MIPE library collection: OPM1_PLB cell viability assay (AID 1918989); also: nearly all actives have a fitted effect of over 40% in size
How it was run: as §1

[6] = Quantitative High-Throughput drug screen in 47 multiple myeloma cell lines against the NCATS MIPE library collection: SKMM1_PLB cell viability assay (AID 1919863); details: SKMM1 myeloma viability, CellTiter-Glo ATP, 48 h; viability: stronger effect = lower value; also: nearly all actives have a fitted effect of over 35% in size
How it was run: as §1

[7] = Quantitative High-Throughput drug screen in 47 multiple myeloma cell lines against the NCATS MIPE library collection: U266_ATCC cell viability assay (AID 1919864); also: nearly all actives have a fitted effect of over 35% in size
How it was run: as §1

[8] = Quantitative High-Throughput drug screen in 47 multiple myeloma cell lines against the NCATS MIPE library collection: XG6_PLB cell viability assay (AID 1919865); also: nearly all actives have a fitted effect of over 40% in size
How it was run: as §1

[9] = Quantitative High-Throughput drug screen in 47 multiple myeloma cell lines against the NCATS MIPE library collection: XG1_PLB cell viability assay (AID 1919866); also: nearly all actives have a fitted effect of over 35% in size
How it was run: as §1

[10] = Quantitative High-Throughput drug screen in 47 multiple myeloma cell lines against the NCATS MIPE library collection: OCIMY7_PLB cell viability assay (AID 1918987); details: OCI-MY7 myeloma viability, CellTiter-Glo ATP, 48 h; viability (% of DMSO): at 45.8 µM (top of the series); also: nearly all actives have a fitted effect of over 65% in size
How it was run: as §1
Potency is read from the fitted curve at half-maximal effect.

COc1ccc(-c2cc(=O)c3c(O)cc(O)cc3o2)cc1O
inactive: Potency [1] | viability [6] 119%
active: Potency [2] 5.9 µM | Potency [3] 20.9 µM | Potency [4] 2.64 µM | Potency [5] 7.43 µM | Potency [7] 8.33 µM | Potency [8] 2.35 µM

O=C(O)c1ccccc1C(=O)Nc1ccc(-c2ccccc2)cc1
inactive: Potency [1] | Potency [2] | Potency [3] | Potency [4] | Potency [7]

NS(=O)(=O)c1cccc2c1C(=O)c1cccc(O)c1C2=O
active: Potency [1] 1.18 µM | Potency [2] 0.166 µM | Potency [3] 0.418 µM | Potency [4] 0.526 µM | Potency [5] 0.235 µM | Potency [6] 0.372 µM | Potency [7] 6.62 µM | Potency [8] 0.372 µM | Potency [9] 0.264 µM

O=C(Nc1cccc(Br)c1)c1cccc(S(=O)(=O)N2CCCCCC2)c1
active: Potency [1] 23.5 µM | Potency [2] 13.2 µM | Potency [4] 18.7 µM | Potency [8] 14.8 µM | Potency [9] 16.6 µM

COc1ccc(Cc2nccc3cc(OC)c(OC)cc23)cc1OC
active: Potency [1] 8.33 µM | Potency [3] 3.72 µM | Potency [4] 16.6 µM | Potency [5] 11.8 µM | Potency [8] 13.2 µM | Potency [9] 14.8 µM

CN(C)CCC=C1c2ccccc2COc2ccc(CC(=O)O)cc21
inactive: Potency [1] | Potency [3] | viability [6] 114%

O=C(OCC#CCSc1nnc(-c2cccc3ccccc23)o1)c1cc2ccccc2s1
inactive: Potency [1] | Potency [2] | Potency [10] | Potency [5] | Potency [7] | Potency [8] | Potency [9]

C=C1C(=O)[C@@]23C(CC[C@@H]1[C@H]2O)[C@@]12CO[C@]3(O)[C@@H](O)[C@@H]1C(C)(C)CC[C@@H]2O (stereo partly specified)
active: Potency [1] 3.72 µM | Potency [3] 1.05 µM | Potency [10] 0.296 µM | Potency [4] 1.87 µM | Potency [6] 13.2 µM | Potency [8] 1.48 µM | Potency [9] 2.96 µM

O=C(O)C=Cc1ccc(O)c(O)c1
active: Potency [1] 2.96 µM | Potency [2] 16.6 µM | Potency [4] 18.7 µM | Potency [5] 16.6 µM | Potency [6] 29.6 µM | Potency [7] 14.8 µM

COc1ccc(C2CC(c3ccccc3)=NN2c2ccc(S(N)(=O)=O)cc2)cc1 (stereo unspecified)
inactive: Potency [1] | Potency [7]
active: Potency [2] 16.6 µM | Potency [5] 20.9 µM | Potency [8] 18.7 µM

CC1(C)O[C@H]2C[C@@H]3[C@H]4CCC5=CC(=O)C=C[C@]5(C)[C@@]4(F)[C@@H](O)C[C@]3(C)[C@]2(C(=O)CO)O1
active: Potency [3] 0.0118 µM
inactive: Potency [1] | Potency [5] | viability [6] 108% | Potency [7] | Potency [8] | Potency [9]

CC1(C)S[C@H]2[C@H](NC(=O)[C@@H](N)c3ccc(O)cc3)C(=O)N2[C@@H]1C(=O)O
active: Potency [1] 18.7 µM | Potency [2] 2.64 µM | Potency [7] 11.8 µM | Potency [8] 2.64 µM | Potency [9] 1.32 µM

O=C(CCN1CCN(C(=O)OCc2cc(Cl)cc(Cl)c2)CC1)c1ccc2[nH]c(=O)oc2c1
inactive: Potency [1] | Potency [3] | Potency [5] | viability [6] 136% | Potency [7] | Potency [8]

O=C1c2c(O)cc(O)cc2O[C@H](c2cc(O)c(O)c(O)c2)[C@H]1O
inactive: Potency [5]
active: Potency [1] 20.9 µM | Potency [3] 11.8 µM | Potency [4] 13.2 µM | Potency [6] 20.9 µM | Potency [7] 11.8 µM

CC1(C)Cc2c(sc(NC(=S)NC(=O)c3ccccc3)c2C(=O)O)CO1
active: Potency [8] 14.8 µM
inactive: Potency [1] | Potency [3] | Potency [5] | Potency [9]

Cc1cc(OCCCc2c(C(=O)O)n(Cc3cccnc3)c3c(-c4c(COc5ccc(N6CCN([S+](C)(=O)[O-])CC6)cc5)nn(C)c4C)cccc23)cc(C)c1Cl
inactive: Potency [2]
active: Potency [1] 23.5 µM | Potency [4] 23.5 µM | Potency [6] 23.5 µM | Potency [7] 3.32 µM | Potency [8] 20.9 µM

O=C(Nc1c(Cl)cncc1Cl)c1ccc(OC(F)F)c(OCC2CC2)c1
active: Potency [9] 18.7 µM
inactive: Potency [1] | Potency [2] | Potency [5] | viability [6] 111% | Potency [7]

CCC(=O)O[C@]1(C(=O)CO)CC[C@H]2[C@@H]3CCC4=CC(=O)CC[C@]4(C)[C@@H]3CC[C@@]21C
inactive: Potency [1] | Potency [5] | viability [6] 108% | Potency [7]
active: Potency [3] 0.0017 µM

CO[C@H]1C[C@@H]2CC[C@@H](C)[C@@](O)(O2)C(=O)C(=O)N2CCCC[C@@H]2C(=O)O[C@H]([C@@H](C)C[C@@H]2CC[C@H](O)[C@H](OC)C2)CC(=O)[C@H](C)C=C(C)[C@@H](O)[C@@H](OC)C(=O)[C@H](C)C[C@H](C)C=CC=CC=C1C
inactive: Potency [1] | Potency [2] | viability [6] 82.9% | Potency [8]

CC(C)=CC[C@@H](O)C1=CC(=O)c2c(O)ccc(O)c2C1=O
active: Potency [1] 1.05 µM | Potency [3] 1.05 µM | Potency [4] 0.469 µM | Potency [5] 16.6 µM | Potency [6] 1.05 µM | Potency [7] 0.469 µM | Potency [8] 0.469 µM | Potency [9] 0.418 µM

C[C@]12CCC3c4ccc(O)cc4CCC3C1CCC2=O (stereo partly specified)
active: Potency [1] 11.8 µM | Potency [3] 10.5 µM | Potency [4] 0.0019 µM
inactive: Potency [7] | Potency [8] | Potency [9]

O=C(NOCC(O)CO)c1cc(Br)c(F)c(F)c1Nc1ccc(I)cc1F (stereo unspecified)
active: Potency [10] 0.0166 µM | Potency [8] 2.35 µM
inactive: Potency [1] | Potency [2] | Potency [7]

Cc1ccc(C(=O)Nc2cccc(C(F)(F)F)c2)cc1Nc1nc(-c2cccnc2)nc2c1cnn2C
active: Potency [1] 26.4 µM | Potency [3] 16.6 µM | Potency [4] 10.5 µM | Potency [5] 8.33 µM | Potency [6] 14.8 µM | Potency [7] 8.33 µM | Potency [8] 4.69 µM | Potency [9] 10.5 µM

Cc1c[nH]c(C=C2C(=O)Nc3ccccc32)c1CCC(=O)O
inactive: Potency [2] | Potency [7] | Potency [8]
active: Potency [1] 23.5 µM | Potency [4] 20.9 µM | Potency [5] 0.833 µM

CC(=O)OC1C(C)OC(Oc2c(-c3ccc(O)cc3)oc3cc(O)cc(O)c3c2=O)C(O)C1OC(C)=O (stereo unspecified)
active: Potency [5] 10.5 µM
inactive: Potency [1] | Potency [3] | Potency [9]

NC1=N[C@@]2(c3cc(NC(=O)c4ccc(F)cn4)ccc3F)COC[C@@H]2CS1
active: Potency [2] 0.418 µM | Potency [4] 23.5 µM | Potency [5] 16.6 µM | Potency [8] 3.72 µM
inactive: Potency [1] | viability [6] 111%

COc1ccc2cccc(CCNC(C)=O)c2c1
inactive: Potency [1] | Potency [2] | Potency [10] | viability [6] 129% | Potency [8] | Potency [9]

NS(=O)(=O)c1ccc(NC2=CC(=O)c3ccccc3C2=O)cc1
inactive: Potency [1]
active: Potency [2] 1.66 µM | Potency [4] 4.69 µM | Potency [5] 6.62 µM | Potency [6] 4.69 µM

NC(=O)c1cccc2[nH]c(-c3ccc([C@H]4CCCN4)cc3F)nc12
active: Potency [2] 14.8 µM | Potency [4] 20.9 µM | Potency [9] 8.33 µM
inactive: Potency [1]

COc1cc(Nc2ncc(F)c(Nc3ccc4c(n3)NC(=O)C(C)(C)O4)n2)cc(OC)c1OC
active: Potency [1] 0.833 µM | Potency [3] 4.69 µM | Potency [10] 0.743 µM | Potency [4] 6.62 µM | Potency [5] 1.87 µM | Potency [8] 1.66 µM
inactive: Potency [7]

OC[C@H]1O[C@@H](Oc2cc(O)cc(C=Cc3ccc(O)cc3)c2)[C@H](O)[C@@H](O)[C@H]1O
inactive: Potency [1] | Potency [3] | Potency [7]
active: Potency [4] 9.35 µM

Oc1ccc(C2=Cc3ccc(O)cc3OC2)cc1
active: Potency [1] 18.7 µM | Potency [3] 0.662 µM | Potency [10] 1.32 µM | Potency [4] 2.96 µM | Potency [5] 1.48 µM | Potency [6] 11.8 µM | Potency [7] 5.9 µM | Potency [8] 1.32 µM

CC(C)(C)Cn1c(N)nc2ccc(-c3[nH]c(C(C)(C)C)nc3-c3ccc(F)cc3)nc21
inactive: Potency [2]
active: Potency [1] 23.5 µM | Potency [4] 16.6 µM | Potency [5] 20.9 µM | Potency [8] 14.8 µM

CCOc1ccc(Nc2nc(-c3c(C)nc4ccccn34)cs2)cc1
inactive: Potency [8]
active: Potency [1] 0.0059 µM | Potency [3] 0.0033 µM | Potency [4] 0.0026 µM | Potency [5] 0.0066 µM | Potency [6] 0.264 µM

O=c1cc(-c2ccc(O)cc2)oc2cc(O)cc(O)c12
active: Potency [1] 18.7 µM | Potency [3] 13.2 µM | Potency [4] 10.5 µM | Potency [5] 18.7 µM | Potency [7] 20.9 µM

CC=CC(=O)N(CC)c1ccccc1C
inactive: Potency [1] | Potency [2] | Potency [4] | Potency [5] | viability [6] 126% | Potency [7]
active: Potency [8] 23.5 µM | Potency [9] 26.4 µM

CC(C(=O)O)c1ccc(-c2ccccc2)c(F)c1 (stereo unspecified)
active: Potency [10] 14.8 µM | Potency [7] 20.9 µM | Potency [8] 20.9 µM
inactive: Potency [1] | Potency [3] | Potency [5] | viability [6] 102%

CC1(C)CCC[C@@]2(C)[C@@H]1CC[C@@]1(C)OC(=O)C[C@H]21
active: Potency [4] 23.5 µM | Potency [6] 8.33 µM
inactive: Potency [1] | Potency [3] | Potency [8] | Potency [9]

COc1ccc2c3c1OC1C[C@@H](O)C=C[C@@]31CCN(C)C2 (stereo partly specified)
active: Potency [4] 10.5 µM | Potency [7] 4.18 µM | Potency [9] 5.9 µM
inactive: Potency [1] | Potency [3] | Potency [5] | viability [6] 103%

CN(C)C1CCN(C(=O)c2ccc(NC(=O)Nc3nc(N4CCOCC4)nc(N4CCOCC4)n3)cc2)CC1
active: Potency [1] 0.0132 µM | Potency [3] 0.132 µM | Potency [4] 0.0418 µM

Cc1nnc(C(C)C)n1C1C[C@H]2CC[C@@H](C1)N2CC[C@H](NC(=O)C1CCC(F)(F)CC1)c1ccccc1 (stereo partly specified)
active: Potency [8] 4.69 µM
inactive: Potency [1] | Potency [2] | Potency [4] | viability [6] 147%

Cc1[nH]c(C=C2C(=O)Nc3ccc(S(=O)(=O)Cc4c(Cl)cccc4Cl)cc32)c(C)c1C(=O)N1CCC[C@H]1CN1CCCC1
active: Potency [2] 2.35 µM | Potency [3] 20.9 µM | Potency [4] 14.8 µM | Potency [5] 8.33 µM | Potency [6] 20.9 µM | Potency [8] 8.33 µM
